An excerpt weighted towards active compounds, which were near 7.9% of everything screened.
MARV entry inh = Marburg virus entry inhibition; Marburg virus pseudotyped entry inhibition, cell reporter; Potency, µM (titrated, usually from 37.8 µM), hits mostly inhibitors; 300,000 compounds, 1.8% hits; AID 540276; calls by dose curve; tested in HEK293 cells
LASV entry inh = Lassa virus entry inhibition | Lassa virus pseudotype entry inhibition, cell reporter | Potency, µM (series often up to 37.9 µM), usual class: inhibitors | 300,000 compounds, 1.2% hits | AID 540256; calls by dose curve; tested in HEK293 cells; also: nearly all actives have a fitted effect of over 50% in size
FMDV inh = blocks foot and mouth disease virus | Potency, µM (highest dose often 57.9 µM), actives largely listed as inhibitors | FMDV antiviral cell-based qHTS | AID 1159524 | 410,000 compounds, 1.2% hits; calls by dose curve; tested in HEK293T cells; also: read-out not given here; nearly all actives have a fitted effect of over 45% in size
HCMV inh = blocks human cytomegalovirus replication. AID 1259415. HFF cells, HCMV-luciferase reporter, 72 h; hits give low values. activity change, negative = inhibition, % at 57.5 µM. 410,000 compounds, 4.5% hits; in the data active = activity change below about -60%; inconclusive = no clear call, values can overlap the other calls; inactive = above about -39%
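Cell-based, HFFs, 1000 cells/well, 16 h 37C; cpds in DMSO + HCMV-luc, MOI 1 PFU/cell; 72 h 37C; OneGlo luminescence after 5 min RT; norm. to buffer vs Salinomycin 10uM.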
HCV inhibitor = blocks hepatitis C virus. Huh7.5.1 HCVcc-Cre infection, luciferase reporter, 44 h. Potency, µM (doses to about 41.8 µM), hits mostly inhibitors. 340,000 compounds, 3.4% hits; active = well fitted inhibition curve with a large enough effect; inconclusive = small, poorly fitted or top-dose-only effect, or another doubt; inactive = no such curve, though single readings can be large or run the other way
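After 44 h co-culture of compound, cells and HCVcc-Cre (~0.5 moi), substrate is added for 15 min at room temperature and luciferase measured over 15 sec. Cells were seeded at 1,000/well and pre-cultured 4 h.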
Hits are given with their value; 0 = inactive; ? = inconclusive; - = no result shown; ! = not confirmed by another sample; [ ] = another dose, or the depositor's remark.

SMILES	MARV entry inh	LASV entry inh	FMDV inh	HCMV inh	HCV inhibitor
Nc1ccc2cc(Br)ccc2c1	0	0	?	0	0
CN(C)c1ccc(C(=O)Nc2ccc(O)c3c(=O)cc(-c4ccccc4Cl)oc23)cc1	-	-	0	0	32µM
CCOc1ccccc1CNC(=O)c1cccn1-c1nnc(N2CCCCC2)s1	-	?	0	0	-
Cc1ccc(NC(=O)c2ccc(CNS(=O)(=O)c3cccc(C(F)(F)F)c3)cc2)cc1	0	0	0	0	0
Cc1cc(C)c(S(=O)(=O)N2CCN(C(=O)CN3C(=O)NC4(CCCC4)C3=O)CC2)c(C)c1	0	0	0	-67.9	0
COc1ccc(Nc2nc(N)nc(CSC(=S)N3CCCCC3C)n2)cc1 (stereo unspecified)	?	7.1µM	0	-63	?
COc1ccccc1-n1cc([C@@H]2C[C@H]3CN(c4ccccc4)C(=O)[C@]34CCCN24)cn1	10µM	?	0	-96.9	5.62µM
CCc1nn(CC(=O)NCCc2ccc(OC)cc2OC)c(=O)c2cc3occc3n12	0	0	0	-61.5!	?
COc1cc(C2C(C#N)=C(N)N(N(C)C)C3=C2C(=O)CC(C)(C)C3)cc(OC)c1OC (stereo unspecified)	?	0	0	-81.8	0
COC(=O)c1ccc(C2c3c(oc4ccccc4c3=O)C(=O)N2c2nc(C)c(C(=O)OC)s2)cc1 (stereo unspecified)	0	0	0	0	-
CCN(CC)CCN1CNC(=S)N(c2ccccc2OC)C1	0	0	0	-64.8	0
CCC1CN(CCNC(=O)c2ccc(C#CC(C)(C)O)cc2)Cc2cc(OC)ccc2O1 (stereo unspecified)	-	-	0	-	-
COc1cc2c(cc1OC)-c1c(OC)c(OC)cc3ccnc(c13)C2=O	?	?	?	-95.0	?
Cc1cc(C)c2nc(NCc3ccccc3O)sc2c1	-	-	0	-65	?
O=C1ON=C(c2ccccc2)/C1=C/c1ccc(-c2ccccc2[N+](=O)[O-])o1	?	?	28µM	-98	0
COc1ncc2nc(-c3ccc(F)cc3)c(=O)n(Cc3ccc(F)cc3)c2n1	-	-	0	-	-
CCOC(=O)c1cc(S(=O)(=O)N2CCN(c3cccc(OC)c3)CC2)[nH]n1	-	0	0	0	-
CCOc1ccc(-c2cn3c(n2)sc2cc(C(=O)NCCc4ccc(OC)c(OC)c4)ccc23)cc1	?	-	0	-	-
CCOC(=O)c1c(C)[nH]c(C)c1C(=O)COC(=O)/C=C/c1ccc(OC(F)F)cc1	?	11µM	?	0	32µM
CCCC(=O)Nc1nnc(SCC)s1	0	0	0	0	0
COc1cccc(-c2cc3c(c(OC)c2)OCCN(Cc2cccn2-c2ccccn2)C3)c1	-	-	0	-	-
Cc1cc2oc(=O)cc(CN3CCCCC3C)c2cc1C(C)C (stereo unspecified)	0	?	0	0	13µM
COc1ccc(Nc2cc(C(=O)NCCCN(C)C3CCCCC3)c3ccccc3n2)cc1	10µM	?	0	-107	-
Fc1ccc(N2CCN(C(c3cccs3)c3nnnn3CCc3ccccc3)CC2)cc1 (stereo unspecified)	13µM	11µM	0	0	0
COCCN1C[C@@H](CO)O[C@@H](n2cnc3c(N(C)C(C)C)ncnc32)C1	-	-	0	0	-
SMILES	MARV entry inh	LASV entry inh	FMDV inh	HCMV inh	HCV inhibitor
O=C(C1CCOC1)N1CCOc2ccc(CN3CCC(Oc4cccnc4)CC3)cc2C1 (stereo unspecified)	-	-	0	-	-
Cc1cccc(-n2c(SCC(=O)Nc3ccc(C)c(C)c3)nc3n[nH]c(C)c3c2=N)c1	-	0	0	0	-
COc1cccc(N2C(=O)Nc3ccc(Br)cc3C2(O)C(=O)NCCCOC(C)C)c1 (stereo unspecified)	?	0	0	0	0
Cc1cccc(C)c1NC(=O)NCCc1c[nH]c2ccccc12	0	0	0	0	-
CCCNc1nc(N2CCCC2)nc(N2CCCC2)n1	?	?	?	0	11µM
Cc1ccccc1N(CC(=O)NC1CCCCC1)C(=O)CCCC(=O)Nc1ccccn1	0	0	0	0	0
COC(=O)c1ccc(C(C(=O)NCc2ccccc2)N(Cc2cccs2)C(=O)c2cnccn2)cc1 (stereo unspecified)	?	0	0	0	0
COc1ccc(N2CCN(C(CNS(=O)(=O)c3cc(F)ccc3F)c3cccnc3)CC2)cc1 (stereo unspecified)	0	0	0	-106.6	0
Cc1ccc2[nH]c(=O)c3cc(C(=O)N(CCCOC(C)C)Cc4ccco4)sc3c2c1	10µM	-	?	?	?
Cc1nc(SCC(=O)N2CCCCCC2)c2c(=O)n(C)c(=O)n(CC(C)C)c2n1	-	-	?	0	?
COc1cc(Cl)cc2c1Sc1ccccc1/C2=C/CCN(C)C	?	?	0	-	4.47µM
CC(C)CCNC(=O)COc1ccc(N(C)S(=O)(=O)c2ccc(F)cc2)cc1	?	?	0	-86.8	0
CCc1sc(C(=O)NCCc2ccc(S(N)(=O)=O)cc2)cc1Br	0	?	0	-68	0
O=C(/C=C\c1ccco1)Nc1nc(-c2ccc3ccccc3c2)cs1	?	0	?	-75.8	?
COC(=O)c1[nH]c2ccc(C)cc2c1NC(=O)CN1CCCC(C)(C)C1	?	?	0	?	13µM
Cc1ccc2nc(CCl)[n+]([O-])c(-c3ccccc3)c2c1	0	0	28µM	0	?
CCCCNc1ncnc2c1cnn2-c1ccc(Cl)cc1	-	-	0	0	10µM
CCCCN(C(=O)c1ccc2c(c1)NC(=O)CS2)c1ccccc1	-	-	0	-100	?
CCOc1ccc(S(=O)(=O)N2CCCC(C(=O)NCc3ccccc3)C2)cc1 (stereo unspecified)	0	0	0	0	0
COC(=O)c1cc(C(=O)c2ccccc2)n2c(=O)/c(=C\N(C)C)sc12	-	-	0	0	?
CCOc1ccc(OCC(=O)NCCS(=O)(=O)N2CCN(c3cccc(Cl)c3)CC2)cc1	-	0	0	0	-
CC(C)(C)C(=O)c1cn(CC(=O)O)c2ccccc12	0	?	0	0	10µM
Cc1ccc2c(c1)N(C(=O)NCc1ccccc1)CCO2	-	0	0	0	-
c1ccc(-c2cc(NCCN3CCCCC3)c3ccccc3n2)cc1	2.82µM	?	?	-99.6	?
CCCN1CNC(=S)N(c2ccccc2C)C1	0	0	0	?	0
SMILES	MARV entry inh	LASV entry inh	FMDV inh	HCMV inh	HCV inhibitor
Cn1c(=O)c2c(nc(CN3CCN(c4ccc(F)cc4)CC3)n2Cc2ccccc2F)n(C)c1=O	16µM	0	0	0	?
CC1(Cc2ccc(OC(F)(F)F)cc2)C(=O)Nc2c(Cl)ccc(Cl)c21 (stereo unspecified)	-	-	?	0	-
CCN(CC)S(=O)(=O)c1ccc(N2CCOCC2)c(NC(=O)c2cccc3ccccc23)c1	0	?	0	0	0
CN(C)c1ccc(NC(=O)c2cn(-c3ccccc3)nc2-c2cccs2)cc1	?	0	0	0	?
C[C@H]1[C@@H](NS(=O)(=O)c2ccc(-c3ccccc3)cc2)CC[C@@]23CCCN2C(=O)CCC[C@@H]13	-	-	-	0	-
Cc1ccc(OC(=O)C2c3ccccc3Oc3ccccc32)cc1C	?	18.4µM	0	0	0
Cc1cccc2nc(COc3ccc4ccccc4c3Br)cn12	10µM	?	0	0	0
COc1cccc(-c2ccc(O)c(CNCc3cccc(OC)c3OC)c2)n1	-	-	0	-	-
Cc1ccc2c(CN3CCN(c4ccc(Cl)c(Cl)c4)CC3)cc(=O)oc2c1	-	?	0	0	-
O=C(Nc1ccc(NC(=O)C2CC2)cn1)c1ccccc1	?	5.6µM	0	0	0
OC(COc1ccc2cc(Br)ccc2c1)CN1CCCC1 (stereo unspecified)	8.2µM	0	0	0	4.47µM
Cc1ccc(-n2c(SCC(=O)N(C)C)nnc2-c2ccco2)cc1	-	-	0	0	0
